Compound activity (PubChem)
USP1 inh – Inhibitors of USP1/UAF1: Primary Screen; Ubiquitin carboxyl-terminal hydrolase 1 (Homo sapiens), O94782; Potency, µM (top dose mostly 57.1 µM), inactives show top-dose activity change, negative = inhibition, actives largely listed as inhibitors; recombinant USP1/UAF1, Ub-Rhodamine cleavage fluorescence; actives 0.23% (n = 390,000); also: potency is read from the fitted curve at half-maximal effect; nearly all actives have a fitted effect of over 60% in size
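In this screen, compounds sit with the deubiquitinase complex (1nM) for 15 min at room temperature before Ub-Rho is added at 150nM final. Fluorescence rise is then followed for 6 reads every 60 seconds.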
Tau fibril FP – qHTS for Inhibitors of Tau Fibril Formation, Fluorescence Polarization; K18 P301L tau heparin fibrillization, Alexa594 FP, 6 h; Microtubule-associated protein tau (Homo sapiens), P10636; Potency, µM (doses to about 57.7 µM), without a hit: top-dose activity, negative = inhibition, most hits filed as inhibitors; actives 0.39% (n = 280,000); AID 1468, 2008; also: potency is read from the fitted curve at half-maximal effect; nearly all actives have a fitted effect of over 55% in size
Target sequence (P10636 561-689 P618L limits assumed): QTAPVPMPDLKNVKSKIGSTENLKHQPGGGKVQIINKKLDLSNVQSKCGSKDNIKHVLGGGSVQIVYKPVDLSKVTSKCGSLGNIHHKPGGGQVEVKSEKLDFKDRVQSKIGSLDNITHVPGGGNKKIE
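Heparin (20 uM) drove fibril formation of recombinant tau K18 P301L, 15 uM unlabeled with 0.24 uM Alexa 594 label, for 6 hr at 37 C in 100 mM sodium acetate pH 7. Fluorescence polarization (555/632 nm) read 1 hr after 30 uM ThT.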
Tau fibril ThT – qHTS for Inhibitors of Tau Fibril Formation, Thioflavin T Binding. Microtubule-associated protein tau (Homo sapiens), P10636. recombinant tau K18 P301L, heparin-induced fibrillization, ThT fluorescence. Potency, µM (series often up to 57.4 µM), without a hit: at the highest dose activity, negative = inhibition, hits mostly inhibitors. actives 2.1% (n = 270,000). AID 1460, 2008; also: potency is read from the fitted curve at half-maximal effect; nearly all actives have a fitted effect of over 55% in size
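Fibril formation assay: tau K18 P301L at 15 uM with trace Alexa 594 label, heparin inducer 20 uM, pH 7 sodium acetate buffer, 37 C for 6 hr; endpoint ThT signal.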
FBPA coupling cs – qHTS Assay for Inhibitors of Fructose-1,6-bisphosphate Aldolase from Giardia Lamblia: Coupling assay counterscreen. coupling enzyme system counterscreen, AmpLite Red fluorescence. activity change, negative = inhibition, % at 58.2 µM, hits read low. actives 0.67% (n = 290,000). AID 2472, 2010; in the data active = activity change below about -30%
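Counterscreen of the coupled detection system alone, without aldolase: glyceraldehyde-3-phosphate coupling enzymes plus AmpLite Red readout. Compounds at 57.5 uM final, 10 min RT preincubation, 20 min RT reaction, fluorescence 525/598 nm.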
Tau fluor cs – Counterscreen qHTS for Inhibitors of Tau Fibril Formation, Fluorescence Polarization. tau K18 P301L Alexa594 fluorescence, heparin fibrillization. Potency, µM (highest dose often 57.7 µM), without a hit: at the highest dose activity change, negative = decrease. actives 0.93% (n = 280,000); also: potency is read from the fitted curve at half-maximal effect; nearly all actives have a fitted effect of over 55% in size
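Human tau K18 P301L (15 uM unlabeled, 0.24 uM Alexa 594-labeled) in 100 mM sodium acetate pH 7 with 20 uM heparin, 6 hr at 37 C. ThT 30 uM added, 1 hr ambient; Alexa 594 FP and total fluorescence read at 555/632 nm.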
An asterisk follows results filed as active; [ ] = remark or other dose. Sampled rows, rich in hits. Any-hit rate of the full collection: about 2.3%. Unless noted, calls follow the shape of the dose curve; as a rule, active = well fitted curve in the direction sought with a large enough effect; inconclusive = small, poorly fitted or top-dose-only effect, or another doubt; inactive = no such curve, though single readings can be large; an effect the other way counts as inactive or inconclusive. % is scaled to controls: 0 for no effect and ±100 for the full control effect.

`Nc1n[nH]c(N)c1N=Nc1ccc(Cl)cc1Cl` gave USP1 inh -11%, Tau fibril FP 7%, Tau fibril ThT 3.5µM*, FBPA coupling cs 0 and Tau fluor cs inconclusive.
For Cc1cc(C)c2nc3s/c(=C/c4ccccc4)c(=O)n3c2c1 the results were Tau fibril FP inconclusive, Tau fibril ThT 28µM*, FBPA coupling cs 5 and Tau fluor cs -24%.
COc1cc2c(cc1OC)C(COc1ccccc1OC)N(C(=O)c1ccc(S(=O)(=O)N3CCCC3)cc1)CC2 (configuration not stated) was read as USP1 inh -18%, Tau fibril FP 9%, Tau fibril ThT -2% and Tau fluor cs -7%.
For CC(=O)c1cccc(NC(=O)/C=C/c2ccc([N+](=O)[O-])s2)c1 the results were USP1 inh 0%, Tau fibril FP inconclusive, Tau fibril ThT 4µM*, FBPA coupling cs 3 and Tau fluor cs inconclusive.
Screening COc1cc(/C=N/Nc2nc3ccccc3s2)ccc1OC(=O)c1ccccc1F returned USP1 inh -12%, Tau fibril FP 12%, Tau fibril ThT inconclusive, FBPA coupling cs -2 and Tau fluor cs 7.1µM*[quencher].
Screening Cc1cc(C)cc(NC(=O)C2CC(=O)N(c3ccccc3)C2)c1 (configuration not stated) returned USP1 inh -22%, Tau fibril FP -2%, Tau fibril ThT -11% and Tau fluor cs -24%.
Screening O=C(NCc1ccco1)c1ccc(C(=O)NCc2ccco2)cc1 returned USP1 inh -3%.
Screening CC(/C=N\Nc1nnc2c(n1)[nH]c1c(C)cccc12)=C\c1ccco1 returned USP1 inh -10%, Tau fibril FP 12%, Tau fibril ThT 1.4µM*, FBPA coupling cs 0 and Tau fluor cs inconclusive.
Screening COc1ccc(N2CCN(CCCNC(=O)c3cc(Nc4ccccc4OC)nc4ccccc34)CC2)cc1 returned USP1 inh -23%, Tau fibril FP -3%, Tau fibril ThT inconclusive and Tau fluor cs 8.9µM*[quencher].
Screening CSc1cccc(NC(=O)CC(c2cccs2)N2Cc3ccccc3C2=O)c1 (configuration not stated) returned USP1 inh -20%, Tau fibril FP inconclusive, Tau fibril ThT 11% and Tau fluor cs inconclusive.
Screening CSC1=NS(=O)(=O)c2c(C)nn(C)c2S1 returned USP1 inh -26%, Tau fibril FP inconclusive, Tau fibril ThT 16µM*, FBPA coupling cs 6 and Tau fluor cs -20%.
`Cc1cc(C(=O)Nc2nnc(C(F)(F)F)s2)cs1` gave USP1 inh -14%, Tau fibril FP -1%, FBPA coupling cs -35* and Tau fluor cs -15%.
`Cc1cc(=O)n(CC(=O)N2CCN(c3ccc(F)cc3)CC2)c2c1c(C)nn2C` gave USP1 inh 0%, Tau fibril FP 3%, Tau fibril ThT -6% and Tau fluor cs -6%.
For NS(=O)(=O)c1cc(C(=O)N=Nc2c(O)[nH]c3ccccc23)ccc1Cl the results were USP1 inh -15%, Tau fibril FP 1%, Tau fibril ThT 14µM*, FBPA coupling cs -1 and Tau fluor cs -30%.
`COC(=O)CSc1nc2sc3c(c2c(=O)n1-c1ccc(C)cc1)CC(C(C)C)OC3` (configuration not stated) gave USP1 inh active, Tau fibril FP 4%, Tau fibril ThT -3% and Tau fluor cs -4%.
For O=C1/C(=C/c2cccs2)N=C(c2cccs2)N1Nc1ccccc1 the results were USP1 inh inconclusive, Tau fibril FP -14%, Tau fibril ThT 7.1µM*, FBPA coupling cs 6 and Tau fluor cs inconclusive.
Screening CCOC(=O)c1c(S(=O)(=O)N2CCC(C(=O)Nc3ccc(C)cn3)CC2)c(C)n(C)c1C returned USP1 inh -16%, Tau fibril FP -3%, Tau fibril ThT -4% and Tau fluor cs -8%.
Screening C=CCNc1nc(-c2c(C)nc3ncccn23)cs1 returned USP1 inh -16% and FBPA coupling cs 0.
CCOC(=O)c1c(NC(=O)c2ccc(S(=O)(=O)N(C)C3CCCCC3)cc2)sc2c1CCN(C(C)C)C2 was read as USP1 inh 68%, Tau fibril FP 5%, Tau fibril ThT -2% and Tau fluor cs -1%.
Brc1ccc(-c2csc(N/N=C/c3ccco3)n2)cc1 was read as USP1 inh -7%, Tau fibril FP -13%, Tau fibril ThT 16µM*, FBPA coupling cs -1 and Tau fluor cs 18µM*[quencher].
`C(=C\c1ccco1)/C=N/n1cnnc1` gave USP1 inh 1%, Tau fibril FP 32µM*, Tau fibril ThT 25µM*, FBPA coupling cs -40* and Tau fluor cs -29%.
Screening COc1cc(/C=N/NC(=O)[C@H](Cc2c[nH]c3ccccc23)NC(=O)OCC(C)C)cc([N+](=O)[O-])c1O returned USP1 inh -25%, Tau fibril FP inconclusive, Tau fibril ThT 14µM*, FBPA coupling cs 0 and Tau fluor cs inconclusive.
COC(=O)CCCC1=CC2=CC(=O)C(C)(OC(=O)c3cccs3)C(=O)C2=CN1C1CCCC1 (configuration not stated) was read as USP1 inh inconclusive, Tau fibril FP inconclusive, Tau fibril ThT 25µM*, FBPA coupling cs -43* and Tau fluor cs -17%[11.6 µM].
For Cc1cc(NS(=O)(=O)c2ccc(Nc3nc(-c4sc(N)nc4C)cs3)cc2)no1 the results were USP1 inh -24%, Tau fibril FP inconclusive, Tau fibril ThT 20µM*, FBPA coupling cs -11 and Tau fluor cs inconclusive.
`COc1ccc(C2=C(C)C(N3CCC(C(=O)Nc4ccccc4F)CC3)=NS2(=O)=O)cc1` gave USP1 inh inconclusive, Tau fibril FP -4%, Tau fibril ThT 12% and Tau fluor cs 5%.
For O=C1/C(=C/c2c[nH]c3ccccc23)CCC/C1=C\c1c[nH]c2ccccc12 the results were USP1 inh 11%, Tau fibril FP 8%, Tau fibril ThT inconclusive, FBPA coupling cs -8 and Tau fluor cs 7.9µM*[quencher].
CC1(OC(=O)c2cccs2)C(=O)C=C2C=C3CCCN3C=C2C1=O (configuration not stated) was read as USP1 inh inconclusive, Tau fibril FP inconclusive, Tau fibril ThT 5µM*, FBPA coupling cs -19 and Tau fluor cs -23%[11.6 µM].
